Among the data in the supplement of paper PMC6555819 are PBM binding z-score values, retold here.

The experiment concerns VDR:RXRa (NR concentration 270 nM, RXRa partner concentration 90 nM). Briefly: PBM binding z-score (relative to random genomic background probes); higher = stronger binding; sequences stand for … in GC…GCGATTGACAGCGTAGAATGAAGG
On the procedure: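 Protein-binding microarray (Agilent 4x180K custom design, double-stranded 60-nt probes: 5' GC cap, 34-nt variable region, 24-nt constant primer region; full probe sequence given). Purified or IVT nuclear receptor:RXRα heterodimers (3:1 NR:RXRα, mostly 270:90 nM) or homodimers were incubated for 1 h in PBS with 2% milk and no ligand, then detected with Alexa488 antibodies. Fluorescence from o1-orientation probes (~5 replicates averaged) was converted to z-scores against 500 random hg19 background probes. Variable regions are seed direct-repeat (DR0–DR5) sites, all their single-nucleotide variants and half-site ablations.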
As for AGTCAAAGTTCCGGACGAGGTAACGTAAAGCACG, the PBM binding z-score is -0.357. Next, CCAGACAGGTGAAAGGGAACTCAGTCTGGTACGC: -0.152; ATCGAAAGATCGAGGTGAGTATAGAGAAAGGGAA: -0.327; CGAACTAGGTCAGATCAGGACAGTGAAGGATGAT: 1.12. Under GCATATAGGTAATACAAGGTGAAAGGCCGATTGT stands 0.402; under AGGCAAAGTTCATCTAGGTAACGTAAGATATGCT, 4.86. Next, TCTTGTGGATCAAGCAGGTTAAGAAAGCCTGAGT: 0.403; TCATATAGGTCAATGCTAGGTGAAAGTCCGATCT: 2.9; CATACAGGGTCAGCAAGGCCAGAGTAGGGACGGC: 5.7. For the sequence CGAACTAGGTCAGCCAGGACAGTGAATACATTGA, the PBM binding z-score came out at 3.1. Consider ATCTCTAGGTAACCAAGTTCAGTGAATGCCGAAC, for which the PBM binding z-score came out at 4.23. Next, CCTTACGGGTCACTCCAGATTATAGCATCGGAGT: 2.72; ATAACGAGGGCACGCTGAGTTGATAGCAGAGTAG: 2.27; ATCGAAAGGTCGAAGGTGAGTATGCCCACCCGAA: 2.68.

ATCTCTAGGTAACAAGTCCAGTGAAAGAGAGGAC displayed a PBM binding z-score of 0.103. On to GCTTGTAGATCAAGGTTAAAAAAGACTAAGCTAA, for which the PBM binding z-score was 0.328. As for ATCTCTAGGTAAAGTCCAGTGAAAGATCGATAGA, the PBM binding z-score was -0.12. Under CCTACTGGGCCATCAGGTCATCGATATCAACGTT stands 1.77; under GCTCGGAGGACAAGGACAGAGCTTTGTCCGTAGA, -0.798; under TCTTGTAGATCAGCAGGTTAAGAAGGCTGGCCAA, 0.724. Next, ATCTGTAGGTTACATCCGGGTCATTCAGGCTATG: 4.16; TCTTGAAGATCAGCAGGTTAAGAAAGCTGGCCAA: 0.374; CTCGAAAGGTTGGTTGAGGTGAGTATACGGATAA: 0.828.

Sequence AGAATGAGGTTATACGGAGATCAGGGAAGAAAGT showed a PBM binding z-score of 1.56. Next, GCATATAGGTGATACAAGGTGAAAGTCCGATTGT: 0.445; GTAACGAGGGCATTCGAGTTGATAGCATGGCGAT: 3.62. In turn, CGTCCAAGATCAAAGGTCAGTGAAGAGATGACGG yielded a PBM binding z-score of 3.08.

For CCTTACGTGTCAAGGTTATAGCACGGGTGGTACG, the PBM binding z-score is 0.738.

On to TATACCGGGTCAAAGGCCAGAGTACGAATGTCGA, for which the PBM binding z-score turned out to be 3.9. The sequence TCTTGTATATCAACAGGAGGTTAAGAAAGATCGA yielded a PBM binding z-score of 1.28.

Sequence ATCTCTAGGTGAGACTCAGTTCAGTGAAGAACGC registered a PBM binding z-score of 0.863. ACAACGAGGGCACGCTGAGTTGATAGCAGAGTAG yielded a PBM binding z-score of 2.01. In turn, AGAATGAGGTTACTAAGATCAGGGAATTGCGGTC came in with a PBM binding z-score of 1.42.

For the sequence GCTGCTAGGTCAACTGATGGTCAGTTAAAGCTCG, the PBM binding z-score is 1.85. In the case of GCTGCTAGGTCAACTGATTGTCAGCTAAAGCTCG, the PBM binding z-score was determined as 1.14. Next, GGAACGAGGGCAAGATGATAGCAGAGTTTGATGG: 0.221. Regarding CGTCCATGGTCATAGGAGGTCAGTGAAGACAGAT, the PBM binding z-score came out at 2.94. For the sequence GATACAGGGTCAAGGCCGGAGTACGCGTATTGAT, the PBM binding z-score was 4.38.

CTCGAAAGGTCGTGCTCAGGTGAGTTTACCAAAC: the PBM binding z-score turned out to be 3.98. Under AGTCAAAGTTCATCCAGGTAACGTAAGATATGCT stands 5.39.
